Drawing on PubChem BioAssay (NCATS), this text covers Potency for three compounds.

The assay in a line: NCATS anti-infectives library activity on HEK293 viability as a counter-qHTS vs the C. elegans viability qHTS (AID 1745854). A digest of the protocol:
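CellTiter-Glo luminescence, read on a CCD imager, scored viability of HEK293 cells after 24 hr compound exposure at 37C. Library tested in several concentrations, 1:5 steps, up to 41.7 uM; digitonin served as control.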

Inconclusive results are not listed. Where a call stands in place of a potency, no number is given. The source made the active and inactive calls. Calls come from the whole dose curve; as a rule, active = well fitted cell-killing curve with a large enough effect; inconclusive = small, poorly fitted or top-dose-only effect; inactive = flat fitted curve, though single readings scatter.
Potency is the fitted concentration of half-maximal effect.

With `C[C@@H](N)C(=O)N[C@@H](CO)C(=O)N[C@H](C(=O)N[C@H](C(=O)N[C@H](C(=O)N[C@@H](CC(N)=O)C(=O)N[C@@H](Cc1ccc(O)cc1)C(=O)N[C@H](C(N)=O)[C@@H](C)O)[C@@H](C)O)[C@@H](C)O)[C@@H](C)O`, the Potency result is “inactive”.

Turning to `Nc1ncnc2c1ccn2[C@@H]1O[C@H](CO)[C@@H](O)[C@H]1O`, the Potency is 1120 nM (active).

As for `CN(C)C/C=C/C(=O)Nc1cccc(C(OCCN2CCCCC2)c2cc3nccc(C(=O)O)c3s2)c1` (stereo not drawn), the Potency entry is “inactive”.
